PubChem BioAssay (NCI)
About 79,000 compounds went through this panel and 15% of them were active in at least one assay; those are over-represented in the sample as a whole. Calls of active or inactive are those of the source. No stated cut-off is given here; in the data, active means growth inhibition above about 70%; inactive means the rest.

Tests used:
[1] = NCI Yeast Anticancer Drug Screen. Data for the mec2-1 strain (AID 157); settings: S. cerevisiae mec2-1 strain, stronger effect = higher value
Procedure, shortened: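 Cells of the genetically defined mec2-1 yeast strain are incubated with test compound. Inhibition of growth is calculated against vehicle-treated controls.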

[2] = NCI Yeast Anticancer Drug Screen. Data for the rad14 strain (AID 159);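 further: 0% = growth of vehicle-treated control cultures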; settings: S. cerevisiae rad14 strain growth inhibition, stronger effect = higher value
Procedure, shortened: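 Here, inhibition of yeast growth was measured after compound exposure, using a strain with a genetic defect in DNA damage repair and vehicle-treated cultures as the reference.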

[3] = NCI Yeast Anticancer Drug Screen. Data for the sgs1 mgt1 strain (AID 161);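 further: 0% = growth of cultures given vehicle only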; settings: S. cerevisiae sgs1 mgt1 strain, stronger effect = higher value
Procedure, shortened: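 Read-out: growth inhibition vs vehicle controls. Cells: mutant yeast strain deficient in DNA damage repair.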

[4] = NCI Yeast Anticancer Drug Screen. Data for the CLN2oe strain (AID 163);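 further: 0% = growth of vehicle-only control cultures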; settings: S. cerevisiae CLN2oe strain, stronger effect = higher value
Procedure, shortened: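 Strain altered in cell-cycle control, incubated with compound; growth compared to solvent-treated controls.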

[5] = NCI Yeast Anticancer Drug Screen. Data for the cln2 rad14 strain (AID 165);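 further: 0% = growth equal to vehicle treated cultures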; settings: S. cerevisiae cln2 rad14 strain, stronger effect = higher value
Procedure, shortened: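 The screen exposed genetically defined yeast (cln2 rad14) to test compounds and scored growth inhibition relative to vehicle-treated controls.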

[6] = NCI Yeast Anticancer Drug Screen. Data for the bub3 strain (AID 167); settings: S. cerevisiae bub3 mutant strain, stronger effect = higher value
Procedure, shortened: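 Whole-cell yeast assay. The mutant strain was incubated with compounds, and growth inhibition was determined by comparison with vehicle-treated cells.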

[7] = NCI Yeast Anticancer Drug Screen. Data for the wt2 strain (AID 169);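 further: 0% = growth of vehicle-treated yeast cultures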; settings: S. cerevisiae wt2 strain growth inhibition, stronger effect = higher value
Procedure, shortened: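 Steps: yeast strain treated with compound; growth recorded; inhibition calculated relative to cultures given vehicle alone.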

[8] = NCI Yeast Anticancer Drug Screen. Data for the mlh1 strain (AID 171);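 further: 0% = growth of vehicle-treated control cultures of the same strain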; settings: S. cerevisiae mlh1 strain growth inhibition, stronger effect = higher value
Procedure, shortened: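 Yeast screen: mutant strain plus compound, growth scored against vehicle control wells.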

[9] = NCI Yeast Anticancer Drug Screen. Data for the sgs1 strain (AID 173);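 further: 0% = growth of vehicle-only control cultures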; settings: S. cerevisiae sgs1 mutant, stronger effect = higher value
Procedure, shortened: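 Inhibition of yeast growth served as the measure. The mutant strain was treated with each compound, and growth was normalised to cultures receiving vehicle alone.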

[10] = NCI Yeast Anticancer Drug Screen. Data for the rad18 strain (AID 177); settings: S. cerevisiae rad18 mutant growth inhibition, stronger effect = higher value
Procedure, shortened: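 Inhibition values reflect reduced yeast growth compared with vehicle-treated controls, using a strain engineered with a DNA damage repair defect.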

[11] = NCI Yeast Anticancer Drug Screen. Data for the rad52 strain (AID 147);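 further: 0% = growth of vehicle-treated control cultures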; settings: S. cerevisiae rad52 mutant growth inhibition, stronger effect = higher value
Procedure, shortened: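 Genetically altered yeast (DNA damage repair defect) treated with compound; inhibition calculated relative to vehicle.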

[12] = NCI Yeast Anticancer Drug Screen. Data for the wt1 strain (AID 149);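 further: 0% = growth of vehicle-treated wt1 cultures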; settings: S. cerevisiae wt1 strain (SPY 50644) growth inhibition, stronger effect = higher value
Procedure, shortened: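 Measured: growth of wt1 yeast under compound versus vehicle treatment, reported as inhibition.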

[13] = NCI Yeast Anticancer Drug Screen. Data for the rad50EPP+ strain (AID 151);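 further: 0% = growth of vehicle-treated control cultures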; settings: S. cerevisiae rad50 mutant strain, stronger effect = higher value
Procedure, shortened: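 Strain rad50EPP+; compound exposure; % growth inhibition vs vehicle.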

[14] = NCI Yeast Anticancer Drug Screen. Data for the mgt1 strain (AID 153); settings: S. cerevisiae mgt1 mutant growth inhibition, stronger effect = higher value
Procedure, shortened: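 Read-out: yeast growth inhibition vs vehicle control. Strain mgt1, drawn from a panel altered in DNA damage repair or cell cycle control.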

[15] = NCI Yeast Anticancer Drug Screen. Data for the rad50 strain (AID 155);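 further: 0% = growth of vehicle-only cultures of the same strain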; settings: S. cerevisiae rad50 strain growth inhibition, stronger effect = higher value
Procedure, shortened: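 Growth of the mutant yeast was measured after compound exposure and referenced to vehicle-treated cultures.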

[16] = NCI Yeast Anticancer Drug Screen. Data for the mlh1 rad18 strain (AID 175); settings: S. cerevisiae mlh1 rad18 strain growth inhibition, stronger effect = higher value
Procedure, shortened: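 Compound-treated yeast growth, normalised to vehicle controls. Strain bears defined DNA repair mutations.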

[17] = at 5.0 µM (retest, dose inferred, filed as 0.5)
[18] = at 50.0 µM (retest, dose inferred, filed as 5.0)

Measured: growth inhibition

COc1ccc(C(=O)/C=C\c2ccc(Cl)c(Cl)c2)cc1
active: [3]; [18] 80% | [3]; at 50.0 µM 70.8% | [5]; [18] 77% | [6]; [18] 80% | [6]; at 50.0 µM 74.6% | [7]; at 100.0 µM 76%
inactive: [1]; [17] 47% | [1]; at 11.0 µM 7% | [1]; at 33.0 µM 23% | [1]; [18] 58% | [1]; at 50.0 µM 59.6% | [1]; at 100.0 µM 68% | [2]; at 1.2 µM -19% | [2]; at 3.7 µM -20% | [2]; at 11.0 µM -30% | [2]; at 33.0 µM -17% | [2]; at 100.0 µM 42% | [3]; [17] -18% | [4]; at 1.2 µM 12% | [4]; at 3.7 µM 10% | [4]; at 11.0 µM 8% | [4]; at 33.0 µM 22% | [4]; at 100.0 µM 69% | [5]; [17] 18% | [5]; at 50.0 µM 57.6% | [6]; at 1.2 µM 0% | [6]; at 3.7 µM 2% | [6]; [17] 12% | [6]; at 11.0 µM -3% | [6]; at 33.0 µM 29% | [6]; at 100.0 µM 67% | [7]; at 1.2 µM 15% | [7]; at 3.7 µM 0% | [7]; at 11.0 µM 12% | [7]; at 33.0 µM 37% | [8]; at 1.2 µM 11% | [8]; at 3.7 µM 12% | [8]; at 11.0 µM -11% | [8]; at 33.0 µM 15% | [8]; at 100.0 µM 64% | [9]; at 1.2 µM 10% | [9]; at 3.7 µM 5% | [9]; at 11.0 µM 11% | [9]; at 33.0 µM 44% | [9]; at 100.0 µM 67% | [10]; at 1.2 µM -17% | [10]; at 3.7 µM -35% | [10]; at 11.0 µM -44% | [10]; at 33.0 µM -6% | [10]; at 100.0 µM 52%

COC(=O)C(Cl)(Cl)N=Nc1c(Cl)cc(Cl)c(C)c1Cl
inactive: [11]; at 1.2 µM -14% | [12]; at 1.2 µM -12% | [12]; at 3.7 µM 52% | [13]; at 1.2 µM 12% | [14]; at 1.2 µM -50% | [14]; at 3.7 µM 20% | [15]; at 1.2 µM -34% | [15]; at 3.7 µM 46% | [15]; [17] 49% | [1]; at 1.2 µM -40% | [1]; at 3.7 µM 68% | [1]; [17] 54% | [2]; at 1.2 µM -51% | [2]; at 3.7 µM 59% | [3]; [17] 14% | [3]; [18] 69% | [4]; at 1.2 µM 36% | [4]; at 3.7 µM 22% | [5]; [17] 2% | [5]; [18] -66% | [6]; at 1.2 µM -32% | [6]; at 3.7 µM 11% | [6]; [17] 5% | [6]; [18] -28% | [7]; at 1.2 µM -3% | [8]; at 1.2 µM -34% | [8]; at 3.7 µM 6% | [16]; [17] 59% | [10]; at 1.2 µM 28%
active: [11]; at 3.7 µM 83% | [11]; at 11.0 µM 97% | [11]; at 33.0 µM 98% | [11]; at 100.0 µM 97% | [12]; at 11.0 µM 99% | [12]; at 33.0 µM 99% | [12]; at 100.0 µM 99% | [13]; at 3.7 µM 83% | [13]; at 11.0 µM 99% | [13]; at 33.0 µM 99% | [13]; at 100.0 µM 99% | [14]; at 11.0 µM 96% | [14]; at 33.0 µM 98% | [14]; at 100.0 µM 99% | [15]; at 11.0 µM 96% | [15]; at 33.0 µM 92% | [15]; [18] 99% | [15]; at 50.0 µM 92.5% | [15]; at 100.0 µM 96% | [1]; at 11.0 µM 97% | [1]; at 33.0 µM 98% | [1]; [18] 99% | [1]; at 50.0 µM 91.3% | [1]; at 100.0 µM 98% | [2]; at 11.0 µM 80% | [2]; at 33.0 µM 99% | [2]; at 100.0 µM 98% | [3]; at 50.0 µM 91.9% | [4]; at 11.0 µM 97% | [4]; at 33.0 µM 99% | [4]; at 100.0 µM 99% | [5]; at 50.0 µM 88.2% | [6]; at 11.0 µM 92% | [6]; at 33.0 µM 98% | [6]; at 50.0 µM 93.2% | [6]; at 100.0 µM 98% | [7]; at 3.7 µM 89% | [7]; at 11.0 µM 99% | [7]; at 33.0 µM 99% | [7]; at 100.0 µM 99% | [8]; at 11.0 µM 96% | [8]; at 33.0 µM 100% | [8]; at 100.0 µM 100% | [16]; [18] 99% | [16]; at 50.0 µM 93.2% | [10]; at 3.7 µM 87% | [10]; at 11.0 µM 96% | [10]; at 33.0 µM 98% | [10]; at 100.0 µM 99%
